The supplement of paper PMC6518042

Each compound was assayed on Pectobacterium parmentieri SCC3193 (assay: DuctApe activity index (growth/respiration on compound as sole nutrient source, blank-subtracted) (activity index (0-3)); higher = stronger utilization of the compound, active = 3 or more). Conditions: nutrient role (plate category): carbon.
Protocol: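 Biolog Phenotype Microarray plates PM1, PM2A (carbon), PM3 (nitrogen) and PM4 (phosphorus/sulfur) inoculated with P. parmentieri SCC3193 in M9-C minimal salts medium with Biolog dye A, and read in the OmniLog for 46 h. Each well was tested in triplicate and the experiment was run twice. DuctApe computed a blank-subtracted activity index (AV, 0-3) from the mean curves; growth is positive at AV >= 3 and negative at AV <= 2.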

DuctApe activity index, active:
NC(=O)C[C@H](N)C(=O)O [L-Asparagine] 3, O=C[C@H](O)[C@@H](O)[C@H](O)[C@H](O)COP(=O)(O)O [D-Glucose-6-Phosphate] 3, OC[C@H]1O[C@@](CO)(O[C@H]2O[C@H](CO)[C@@H](O)[C@H](O)[C@H]2O)[C@@H](O)[C@@H]1O [Sucrose] 3, O[C@@H]1[C@@H](O)[C@@H](O)CO[C@H]1O [L-Arabinose] 3, CC(=O)N[C@@H]1[C@@H](O)[C@H](O)[C@@H](CO)O[C@@H]1O [N-Acetyl-D-Glucosamine] 3

DuctApe activity index, inactive:
NCC(=O)N[C@@H](CC(=O)O)C(=O)O 0, CO[C@H]1O[C@H](CO)[C@@H](O)[C@H](O)[C@@H]1O [a-Methyl-D-Mannoside] 0, OC[C@@H]1OC(O)[C@@H](O)[C@H](O)[C@H]1O (stereo partly drawn) [L-Glucose] 0, O=C1O[C@H](CO)[C@@H](O)[C@H]1O [D-Ribono-1,4-Lactone] 0, Cc1cn([C@H]2C[C@H](O)[C@@H](CO)O2)c(=O)[nH]c1=O [Thymidine] 1, NCC(=O)N[C@@H](CCC(=O)O)C(=O)O 0, OC[C@@]12OC[C@@H](O1)[C@@H](O)[C@@H](O)[C@@H]2O [Sedoheptulosan] 0, C[C@@H](N)C(=O)O [D-Alanine] 0, Nc1ncnc2c1ncn2[C@H]1C[C@H](O)[C@@H](CO)O1 [2`-Deoxyadenosine] 1, Nc1ncnc2c1ncn2[C@@H]1O[C@H](CO)[C@@H](O)[C@H]1O [Adenosine] 1, C[C@H](N)C(=O)O [L-Alanine] 0, NCCC[C@H](N)C(=O)O [L-Ornithine] 0, OC[C@@H](O)[C@@H](O)[C@H](O)[C@@H](O)CO [D-Sorbitol] 0

Same assay, conditions: nutrient role (plate category): nitrogen

DuctApe activity index, active:
CC(=O)N[C@@H]1[C@@H](O)[C@H](O)[C@@H](CO)O[C@@H]1O [N-Acetyl-D-Glucosamine] 3

DuctApe activity index, inactive:
Cc1cn([C@H]2C[C@H](O)[C@@H](CO)O2)c(=O)[nH]c1=O [Thymidine] 0, NC(=O)C[C@H](N)C(=O)O [L-Asparagine] 2, NCC(=O)N[C@@H](CCC(=O)O)C(=O)O 1, NO [Hydroxylamine] 0, C[C@@H](N)C(=O)O [D-Alanine] 0, Nc1ncnc2c1ncn2[C@@H]1O[C@H](CO)[C@@H](O)[C@H]1O [Adenosine] 2, C[C@H](N)C(=O)O [L-Alanine] 0, N[C@@H](Cc1c[nH]c2ccccc12)C(=O)O [L-Tryptophan] 1, NCCC[C@H](N)C(=O)O [L-Ornithine] 0

Same assay, conditions: nutrient role (plate category): phosphate & sulphur

DuctApe activity index, inactive:
CSCC[C@@H](N)C(=O)O [D-Methionine] 2, N[C@@H](CSCSC[C@H](N)C(=O)O)C(=O)O [L-Djenkolic acid] 1, CCCCS(=O)(=O)O [Butane Sulfonic acid] 1, NCCOP(=O)(O)O [O-Phosphoryl-Ethanolamine] 1, O=C(O)[C@H](O)[C@@H](O)[C@H](O)[C@H](O)COP(=O)(O)O [6-Phospho-Gluconic acid] 2, O=P(O)(O)CP(=O)(O)O [Methylene Diphosphonic acid] 0, NCCS(=O)O [Hypotaurine] 1, O=C[C@H](O)[C@@H](O)[C@H](O)[C@H](O)COP(=O)(O)O [D-Glucose-6-Phosphate] 2, Nc1ncnc2c1ncn2[C@@H]1O[C@H](CO)[C@@H](O)[C@H]1OP(=O)(O)O [Adenosine 2`-Monophosphate] 2, N[C@@H]1[C@@H](O)[C@H](O)[C@@H](COP(=O)(O)O)O[C@@H]1O [D-Glucosamine-6-Phosphate] 2, O=P(O)(O)OC(CO)CO [b-Glycerol Phosphate] 2

DuctApe activity index, active:
Nc1ccn([C@@H]2O[C@H](CO)[C@@H](O)[C@H]2OP(=O)(O)O)c(=O)n1 [Cytidine 2`-Monophosphate] 3
